The source of these data is PubChem BioAssay AID2158 (National Center for Advancing Translational Sciences (NCATS), 2009).

Where “and” joins values, the source holds several entries; their conditions need not be identical. Equal entries are not always repeated. Results filed as inconclusive are left out. Unmarked numbers belong to inactive results. Calls of active or inactive are those of the source. The call rests on the fitted dose curve; in most records, active means well fitted inhibition curve with a large enough effect; inconclusive means small, poorly fitted or top-dose-only effect; inactive means no such curve, though single readings can be large or run the other way.
Potency means the concentration at half of the fitted maximal effect.

Chain of Cruzipain (Trypanosoma cruzi) (P25779 123-467 limits assumed): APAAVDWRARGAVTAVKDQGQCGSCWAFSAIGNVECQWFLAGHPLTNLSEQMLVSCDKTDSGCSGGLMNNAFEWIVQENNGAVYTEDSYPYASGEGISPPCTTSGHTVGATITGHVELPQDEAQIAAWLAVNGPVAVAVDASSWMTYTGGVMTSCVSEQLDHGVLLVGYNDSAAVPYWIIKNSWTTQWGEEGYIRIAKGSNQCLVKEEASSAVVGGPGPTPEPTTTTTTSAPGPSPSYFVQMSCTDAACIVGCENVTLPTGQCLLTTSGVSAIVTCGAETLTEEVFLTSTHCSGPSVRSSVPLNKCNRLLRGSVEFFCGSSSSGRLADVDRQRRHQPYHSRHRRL

This experiment addresses Cruzipain (Trypanosoma cruzi) (UniProt P25779). As to the kind of experiment: Confirmation qHTS Assay for Inhibitors of Cruzain. Further: nearly all actives have a fitted effect of over 40% in size.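 On activity change, negative = inhibition: plate controls were uninhibited enzyme control for no effect and buffer wells lacking enzyme for full effect.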 The settings on record: purified cruzain, Z-FR-AMC fluorescence, 0.01% Triton. Put shortly:
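Purified cruzain, 1.5 nM, pre-incubated 15 min at room temperature with compound in 100 mM sodium acetate pH 5.5, 5 mM DTT, 0.01% Triton X-100. Then 2 uM Z-FR-AMC added; AMC fluorescence (ex 360/em 450 nm) increase over 60 s gave reaction progress.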
A general note: Quantitative high-throughput screening tests each substance at several concentrations.
In the case of `CCC(C(=O)NC1CCCCC1)n1c(SCc2ccc(F)cc2)nc2ccncc21` (stereo not drawn), the Potency was 4.47 µM (active).
On the same count and under the same terms, the same measure for `O=C(CNC(=O)C1CCCCC1)OCC(=O)c1ccc2c(c1)CCC2`: 6.31 µM (active).
`Cc1ccc2[nH]c(=O)c(CN(Cc3ccccc3)Cc3nnnn3Cc3ccccc3)cc2c1`: the activity change, negative = inhibition is -15.4%.
The same measure, in the same setting: as for `CCOc1ccc(CN2C(=O)c3ccccc3Sc3ccc(C(=O)NCc4ccc(C)cc4)cc32)cc1`, the figure is 0.925%.
Take `O=C(COC(=O)CNC(=O)C1CCCCC1)Nc1ccccc1Cl`: the Potency was 3.98 µM (active).
Same read-out and setting: the same measure for `Cc1cccc(C)c1OCCCn1c(CCNC(=O)C2CCCCC2)nc2ccccc21`: 1.26 µM (active) and 1.58 µM (active); for `O=C(CNC(=O)c1ccccc1)OC(CCc1ccccc1)C(=O)Nc1cc(C(F)(F)F)ccc1Cl` (stereo not drawn): 7.94 µM (active).
For the compound `CC(=O)NCCCc1ccc(C(=O)COC(=O)CNC(=O)c2ccc3ccccc3c2)cc1`, the activity change, negative = inhibition was -5.36%.
On to `CCC(C)NC(=O)c1ccc2nc(-c3ccco3)c(-c3ccco3)nc2c1` (stereo not drawn), for which the Potency is 7.08 µM (active).
In the case of `O=C(CNC(=O)C(c1ccccc1)c1ccccc1)OCC(=O)c1cccc2ccccc12`, the activity change, negative = inhibition was 17.8%.
On the same count and under the same terms, the same measure for `c1ccc(CN(Cc2ccccc2)Cc2nnc(-c3cc4ccccc4[nH]3)o2)cc1`: -7.39%.
Regarding `C=C(C)C(=O)OC1(C(F)(F)F)Oc2cc(C)ccc2NC1=O` (stereo not drawn), the Potency was 14.1 µM (active).
Same read-out and setting: as for `N#Cc1nc(N(c2ccccc2)c2ccccc2)nc(-n2cccc2)n1`, the figure is 2.51 µM (active); as for `CCCCNC(=O)c1ccc2nc(-c3ccco3)c(-c3ccco3)nc2c1`, 7.94 µM (active).
In the case of `O=C(NNC(=O)c1cc2ccccc2[nH]1)OCc1ccccc1`, the activity change, negative = inhibition was 2.31%.
Consider `O=C(NCCc1nc2ccccc2n1CCCOc1ccc(Cl)cc1)C1CCCCC1`, for which the Potency is 0.891 µM (active).
Consider `COc1ccc(-c2nn3c(-c4cc(-c5ccccc5)n[nH]4)nnc3s2)cc1`, for which the activity change, negative = inhibition is -14.7%.
Take `O=C(CNC(=O)c1ccccc1)OC(C(=O)Nc1ccc2c(c1)OCO2)c1ccccc1` (stereo not drawn): the Potency is 8.91 µM (active).
As to `Cc1ccc(Nc2nc(C#N)nc(NC3CCCC3)n2)cc1`, the Potency is 0.447 µM (active).
With `O=C(CNC(=O)c1ccccc1)NCC(=O)OCC(=O)c1ccc2ccccc2c1`, the activity change, negative = inhibition was 21.1%.
With `N#Cc1nc(N)nc(N(c2ccccc2)c2ccccc2)n1`, the Potency was 3.55 µM (active) and 3.16 µM (active).
For the compound `CCc1ccc2[nH]c(=O)c(CN(Cc3cccnc3)Cc3nnnn3Cc3ccccc3)cc2c1`, the activity change, negative = inhibition was -20.9%.
As for `COc1ccc2[nH]c3c(NCCN4CCCCC4)ncnc3c2c1`, the Potency was 12.6 µM (active).
Same read-out and setting: the same measure for `O=C1/C(=C/c2ccco2)CCc2ccccc21`: 2.51 µM (active); for `O=C(CNC(=O)c1ccccc1)OC(Cc1ccccc1)C(=O)Nc1cc(C(F)(F)F)ccc1Cl` (stereo not drawn): 7.08 µM (active); for `CCOc1ccc(C(=O)COC(=O)CNC(=O)C2CCCCC2)cc1`: 3.16 µM (active).
Regarding `COc1ccc(-c2nn3c(-c4cc(-c5ccccc5)n[nH]4)nnc3s2)cc1OC`, the activity change, negative = inhibition is -9.95%.
As for `O=C(CNC(=O)c1ccc([N+](=O)[O-])cc1)OC(C(=O)Nc1cc(C(F)(F)F)ccc1Cl)c1ccccc1` (stereo not drawn), the Potency was 12.6 µM (active).
Still for that read-out and setting: the same measure for `O=C(COC(=O)CNC(=O)c1ccccc1Cl)Nc1cc(C(F)(F)F)ccc1Cl`: 3.55 µM (active).
Consider `COc1cccc(OC)c1-c1nn2c(-c3n[nH]c4c3CCC4)nnc2s1`, for which the activity change, negative = inhibition was -13% and -10.1%.
In the case of `Cc1ccc(OCCn2c(CCNC(=O)C3CCCCC3)nc3ccccc32)cc1`, the Potency was 0.1 µM (active).
As to `CC(C)(C)OC(=O)CC(=O)NNC(=O)c1nc2ccccc2[nH]1`, the activity change, negative = inhibition is 3.76%.
In the case of `COc1cc(NC(=O)C(OC(=O)CNC(=O)c2ccccc2)c2ccccc2)cc(OC)c1` (stereo not drawn), the Potency was 25.1 µM (active).
The same measure, in the same setting: as for `Cc1cccc(C(=O)NCC(=O)OCC(=O)c2ccc3ccccc3c2)c1`, the figure is 12.6 µM (active).
With `COc1ccc(-c2nc(C#N)c(NCCCN3CCOCC3)o2)cc1`, the activity change, negative = inhibition is -29.3%.
Regarding `Cc1cccc(C(=O)NCC(=O)OC(C(=O)Nc2cc(C(F)(F)F)ccc2Cl)c2ccccc2)c1` (stereo not drawn), the Potency was 7.94 µM (active).
For the compound `Cc1ccccc1-c1nc2c(=O)n(C)c(=O)nc-2n(C)n1`, the Potency was 0.891 µM (active).
Same read-out and setting: as for `CCn1cnc2c(Nc3ccc(Cc4cccnc4)cc3)nc(C#N)nc21`, the figure is 14.1 µM (active).
